Source: PubChem BioAssay AID488890 (Southern Research Specialized Biocontainment Screening …, 2010)
Among all 320,000 compounds or so, about 1,300 (0.41%) were called active. Not shown: some 3% with an inconclusive outcome. The rule behind the calls is not given here. Not all results are given here. Results with a measured potency or affinity are listed apart. Peptide text beside a SMILES is read from it. * marks the point of attachment. Boc = CC(C)(C)OC(=O)*; OtBu = CC(C)(C)O*

Test: growth inhibition of non-replicating M. tuberculosis (AID 488890);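 note: plate controls were DMSO cells for no effect and high antibiotic wells for full effect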
Conditions: Mycobacterium tuberculosis non-replicating, at 25 µM, stronger effect = higher value

**Q.** With `COC(=O)c1ccc(OC(=O)c2ccccn2)cc1` as the compound, how does the inhibition read?
**A.** 42%

**Q.** For `O=C(OCc1c(Cl)cccc1Cl)c1cnccn1`, which inhibition is on record?
**A.** 17.6%

**Q.** Which inhibition does the source give for `O=C(COC(=O)c1ccccn1)Nc1ccccc1Cl` here?
**A.** 3.22%

**Q.** With `O=C(OCc1ccc(Cl)c(Cl)c1)c1cnccn1` as the compound, how does the inhibition read?
**A.** 4.21%

**Q.** With `O=C(c1cccs1)N1CCN(C2CCCCC2)CC1` as the compound, how does the inhibition read?
**A.** 14.6%

**Q.** With `O=C(CSc1nnc(CNC(=O)c2ccccc2F)o1)NCC1CCCO1` (stereo unspecified) as the compound, how does the inhibition read?
**A.** 4.55%

**Q.** With `Cc1cc(C)c(C)c(C(=O)COC(=O)CNC(=O)CNC(=O)c2ccco2)c1C` as the compound, how does the inhibition read?
**A.** 6.12%

**Q.** With `CN(C)/C=N/c1cc(=O)[nH]c(=O)n1CC1CC1` as the compound, how does the inhibition read?
**A.** -0.07%

**Q.** Which inhibition does the source give for `O=C(COc1ccc2ccccc2c1Br)N1CCCCC1` here?
**A.** 76.2%

**Q.** Which inhibition does the source give for `CN1CCN(C(=O)COc2ccc3ccccc3c2Br)CC1` here?
**A.** 37.4%

**Q.** Which inhibition does the source give for `O=C(Oc1c(Cl)cc(Cl)c2cccnc12)N1CCCCC1` here?
**A.** 22.4%

**Q.** For `O=C(Oc1c(Br)cc(Br)c2cccnc12)N1CCCCC1`, which inhibition is on record?
**A.** 43.3%

**Q.** Which inhibition does the source give for `O=C(COc1ccccc1F)Nc1c2c(nn1-c1ccccc1)CS(=O)(=O)C2` here?
**A.** 16.8%

**Q.** Which inhibition does the source give for `Cc1ccc(OCC(O)Cn2c(N3CCOCC3)nc3c2c(=O)[nH]c(=O)n3C)cc1` (stereo unspecified) here?
**A.** 14.4%

**Q.** With `COc1cccc(/C=N/N2CCN(c3ccccc3OC)CC2)c1` as the compound, how does the inhibition read?
**A.** 2.17%

**Q.** Which inhibition does the source give for `CCCCC[C@@H]1C=C(C(=O)O)[C@H](c2ccc3c(c2)OCO3)N1S(=O)(=O)c1ccc(C)cc1` here?
**A.** 27.2%

**Q.** With `COC(=O)C1ON2OC(C(=O)OC)C(C(=O)OC)C2C1CC(C)=O` (stereo unspecified) as the compound, how does the inhibition read?
**A.** -1.62%

**Q.** Which inhibition does the source give for `Cc1ccc(-c2nnc(C)c(N3CCOCC3)n2)cc1` here?
**A.** 7.79%

**Q.** For `Cc1ccc(-c2nnc(C)c(N3CC(C)OC(C)C3)n2)cc1` (stereo unspecified), which inhibition is on record?
**A.** 2.5%

**Q.** For `CCOC(=O)C1=C(N)OC2=C(C(=O)CC(C)(C)C2)C1c1ccc(C)s1` (stereo unspecified), which inhibition is on record?
**A.** 64.3%

**Q.** For `O=C(COC(=O)c1cccnc1Cl)NCCCc1ccccc1`, which inhibition is on record?
**A.** 27.7%

**Q.** For `COc1ncccc1-c1nnn(-c2ccccc2Br)n1`, which inhibition is on record?
**A.** 3.8%

**Q.** For `CCOC(=O)COc1ccc2c(c1)c(C(C)=O)c(C)n2-c1ccccc1`, which inhibition is on record?
**A.** 19.1%

**Q.** With `C#CCOc1ccc2c(c1)c(C(C)=O)c(C)n2Cc1ccccc1` as the compound, how does the inhibition read?
**A.** -5.53%

**Q.** With `O=C(COc1ccc(F)cc1Br)NCc1ccccn1` as the compound, how does the inhibition read?
**A.** 28.1%

**Q.** For `COc1ccc(S(=O)(=O)NCc2ccncc2)cc1NC(=O)c1ccc(Cl)cc1`, which inhibition is on record?
**A.** 5.22%

**Q.** With `Cc1oc2c(c(=O)c1C)C(=O)CC(c1ccccc1)C2` (stereo unspecified) as the compound, how does the inhibition read?
**A.** -6.93%

**Q.** Which inhibition does the source give for `Cc1c(C(=O)O)[nH]c2c1C(=O)CC(c1ccccc1)C2` (stereo unspecified) here?
**A.** 4.15%

**Q.** With `Cc1cc(Cl)ccc1N1C(=O)CC(NNC(=O)c2cccnc2)C1=O` (stereo unspecified) as the compound, how does the inhibition read?
**A.** 5.86%

**Q.** Which inhibition does the source give for `CCS(=O)(=O)N1CCC(NC(=O)C2CCCCC2)CC1` here?
**A.** -9.82%

**Q.** Which inhibition does the source give for `CCOC(=O)c1csc(N)n1` here?
**A.** -4.96%

**Q.** For `Cc1onc(-c2ccccc2)c1-c1csc(COc2ccccc2)n1`, which inhibition is on record?
**A.** 33.1%

**Q.** With `CCOC(=O)c1csc(-c2ccc(OC)c(OC)c2)n1` as the compound, how does the inhibition read?
**A.** 32.3%

**Q.** Which inhibition does the source give for `CC(C)NC(=O)NNC(=O)c1cc(COc2cc(Cl)cc(Cl)c2)on1` here?
**A.** 31.8%

**Q.** Which inhibition does the source give for `CCOC(=O)c1csc(NC(=O)COc2ccc(Cl)cc2Cl)n1` here?
**A.** 80.3%

**Q.** With `CC(=O)c1csc(COc2ccccc2)n1` as the compound, how does the inhibition read?
**A.** -0.92%

**Q.** With `CCOC(=O)c1csc(NC(C)=O)n1` as the compound, how does the inhibition read?
**A.** -1.23%

**Q.** Which inhibition does the source give for `CCC(=O)NNC(=O)c1cc(COc2cc(Cl)cc(Cl)c2)on1` here?
**A.** 40%

**Q.** Which inhibition does the source give for `COc1ccc(OC)c(Nc2nc(N)nc(CSc3nnc(N)s3)n2)c1` here?
**A.** -6.45%

**Q.** Which inhibition does the source give for `N#CC1(NC(=O)CSc2nnc(-c3ccccc3F)n2N)CCCCC1` here?
**A.** -6.24%

**Q.** Which inhibition does the source give for `O=C(CCN1C(=O)C2CC=CCC2C1=O)NC1CCCCC1` (stereo unspecified) here?
**A.** -1.44%

**Q.** Which inhibition does the source give for `COc1ccc(-c2cn(-c3ccc(Cl)cc3)c3[n+]2CCCCC3)cc1` here?
**A.** 10.6%

**Q.** With `O=C(c1ccc(N2CC3CC(C2)c2cccc(=O)n2C3)c([N+](=O)[O-])c1)N1CCCC1` (stereo unspecified) as the compound, how does the inhibition read?
**A.** -6.65%

**Q.** Which inhibition does the source give for `O=C(C1=NN[C@@H]2C(=O)N(Cc3ccccc3)C(=O)[C@H]12)c1ccc(F)cc1` here?
**A.** 5.43%

**Q.** For `N#CCP(=S)(c1ccccc1)c1ccccc1`, which inhibition is on record?
**A.** 24.1%

**Q.** For `CCCNC(=O)C(Cc1ccccc1)NC(=O)c1ccc(-c2ccccc2)cc1` (stereo unspecified), which inhibition is on record?
**A.** 4%

**Q.** Which inhibition does the source give for `COc1ccc(CN(CC2CCC(C(=O)O)CC2)C(=S)Nc2cc(Cl)ccc2OC)cc1` (stereo unspecified) here?
**A.** 2.05%

**Q.** For `CC(NC(=O)C(CC(=O)OC(C)(C)C)NC(=O)OC(C)(C)C)C(N)=O` (stereo unspecified) (Boc-Asp(OtBu)-Ala-NH2; configuration not given here), which inhibition is on record?
**A.** -0.24%

**Q.** For `CC(=O)c1csc(COc2ccc(Cl)cc2)n1`, which inhibition is on record?
**A.** 38.9%

**Q.** With `Nc1nonc1-c1noc(COc2ccccc2Cl)n1` as the compound, how does the inhibition read?
**A.** 5.72%

**Q.** Which inhibition does the source give for `Cc1onc(C(=O)NN)c1-c1csc(COc2ccc(Cl)cc2)n1` here?
**A.** 13.2%

**Q.** For `CCOC(=O)c1ccccc1-c1csc(N)n1`, which inhibition is on record?
**A.** 6.53%

**Q.** With `CCOC(=O)c1csc(NC(=O)c2ccc(OCC)cc2)n1` as the compound, how does the inhibition read?
**A.** 19.8%

**Q.** Which inhibition does the source give for `Cc1onc(-c2ccc(Cl)cc2Cl)c1-c1csc(COc2ccccc2)n1` here?
**A.** -7.56%

**Q.** With `CCn1cc(C(=O)NCC2CCCO2)c(=O)c2cc(S(=O)(=O)N3CCCCCC3)ccc21` (stereo unspecified) as the compound, how does the inhibition read?
**A.** 4.04%

**Q.** For `COc1ccccc1C(=O)Nc1c2c(nn1-c1cccc(C)c1C)CS(=O)(=O)C2`, which inhibition is on record?
**A.** 2.28%
